Active and inactive are the calls of the source. Rule for the calls: active = hit-call score of the fitted dose curve at least 0.9, where 1 is the maximum; inactive = score below 0.9.
Experiments:
[1] = molecular target: CCAAT/enhancer-binding protein beta (Homo sapiens) (UniProt P17676); assay: ATG_C_EBP_CIS: Attagene CIS-FACTORIAL HepG2 Assay for human CCAAT/Enhancer Binding Protein (C/EBP) beta (AID 2282927); details: HepG2 Attagene cis-factorial transcription factor reporter; actives raise or lower the signal
Sequence of CCAAT/enhancer-binding protein beta (Homo sapiens) (P17676 whole entry, looked up): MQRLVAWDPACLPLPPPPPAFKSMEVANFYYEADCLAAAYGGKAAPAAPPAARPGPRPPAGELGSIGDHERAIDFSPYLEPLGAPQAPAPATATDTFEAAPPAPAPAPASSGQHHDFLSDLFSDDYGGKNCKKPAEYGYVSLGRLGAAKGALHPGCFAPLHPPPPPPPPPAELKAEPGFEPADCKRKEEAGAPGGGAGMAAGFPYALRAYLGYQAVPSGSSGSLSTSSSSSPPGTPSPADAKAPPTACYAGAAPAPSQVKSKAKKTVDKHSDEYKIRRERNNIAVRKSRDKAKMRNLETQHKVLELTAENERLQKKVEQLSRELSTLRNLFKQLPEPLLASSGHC
Method in brief: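 Endogenous transcription factor activity in human liver HepG2 cells is inferred from induction of a CEBPB-linked reporter mRNA. Exposure lasts 24 h; activity is fitted in both directions relative to DMSO.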

[2] = ATG_CMV_CIS: Attagene CIS-FACTORIAL HepG2 Assay for human CMV (Internal Marker) (AID 2282928); details: HepG2 CMV promoter reporter, transcription factor profiling; actives raise or lower the signal;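 note: endpoint acts as a background internal control marker rather than a target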
Method in brief: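 Reporter transcripts from transfected HepG2 cells are isolated after 24 h of chemical dosing, reverse-transcribed and amplified. Fragments labeled with 6-FAM are cut with HpaI and quantified by capillary electrophoresis; DMSO defines baseline.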

[3] = ATG_DR4_LXR_CIS: Attagene CIS-FACTORIAL HepG2 Assay for human Liver X Receptor (LXR), DR4 submotif (AID 2282929); details: HepG2 Attagene DR4 cis-reporter, mRNA transcription; actives raise or lower the signal
Method in brief: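 Measures endogenous transcription factor activity via a DR4-driven reporter transcript in human HepG2 cells. Compounds incubated 24 h; mRNA quantified by RT-PCR and capillary electrophoresis, analysed as gain or loss of signal versus DMSO.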

[4] = molecular target: Aryl hydrocarbon receptor (Homo sapiens) (UniProt P35869); assay: ATG_Ahr_CIS: Attagene CIS-FACTORIAL HepG2 Assay for human Aryl Hydrocarbon Receptor (Ahr) (AID 2282930); details: HepG2 AhR cis-factorial reporter transcription; actives raise or lower the signal
Sequence of Aryl hydrocarbon receptor (Homo sapiens) (P35869 whole entry, looked up): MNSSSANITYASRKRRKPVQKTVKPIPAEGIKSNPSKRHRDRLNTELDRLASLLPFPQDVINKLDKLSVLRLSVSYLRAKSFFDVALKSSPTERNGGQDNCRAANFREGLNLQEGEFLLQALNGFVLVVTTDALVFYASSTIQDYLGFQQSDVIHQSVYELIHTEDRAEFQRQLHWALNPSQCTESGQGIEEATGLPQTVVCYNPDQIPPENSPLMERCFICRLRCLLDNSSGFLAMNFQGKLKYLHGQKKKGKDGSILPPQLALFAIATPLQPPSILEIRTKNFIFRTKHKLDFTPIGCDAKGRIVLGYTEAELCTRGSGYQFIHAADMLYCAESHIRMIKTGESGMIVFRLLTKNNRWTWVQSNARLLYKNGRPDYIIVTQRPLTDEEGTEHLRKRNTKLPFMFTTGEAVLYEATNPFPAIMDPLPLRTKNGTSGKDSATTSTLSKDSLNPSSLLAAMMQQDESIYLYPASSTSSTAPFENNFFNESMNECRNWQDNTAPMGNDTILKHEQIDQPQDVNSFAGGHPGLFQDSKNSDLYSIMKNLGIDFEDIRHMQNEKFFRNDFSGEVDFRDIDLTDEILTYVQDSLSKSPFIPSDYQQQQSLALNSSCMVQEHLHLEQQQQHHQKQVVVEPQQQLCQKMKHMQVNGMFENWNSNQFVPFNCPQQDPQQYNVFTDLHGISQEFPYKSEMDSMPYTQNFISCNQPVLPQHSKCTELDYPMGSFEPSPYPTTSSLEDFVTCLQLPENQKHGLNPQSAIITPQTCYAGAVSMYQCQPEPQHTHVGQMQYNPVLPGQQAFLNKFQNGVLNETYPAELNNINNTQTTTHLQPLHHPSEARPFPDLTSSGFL
Method in brief: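 Transient MRTU transfection of HepG2 → 24 h compound exposure → total RNA, oligo(dT) RT → PCR, 6-FAM extension, HpaI cut → CE fluorescence. DMSO = baseline; bidirectional curve fit.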

[5] = ATG_AP_1_CIS: Attagene CIS-FACTORIAL HepG2 Assay for human Activator Protein 1 (AP-1) (AID 2282931); details: HepG2 Attagene cis-factorial AP-1 reporter mRNA; actives raise or lower the signal
Method in brief: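 Bidirectional concentration-response fitting against DMSO controls. Underlying signal: reporter mRNA from cis-promoter constructs in transiently transfected HepG2, measured after 24 h by RT-PCR and capillary electrophoresis.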

[6] = ATG_AP_2_CIS: Attagene CIS-FACTORIAL HepG2 Assay for human Activator Protein 2 (AP-2) (AID 2282932); details: HepG2 AP-2 cis-reporter, Attagene transcription factor profiling; actives raise or lower the signal
Method in brief: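 Transiently transfected HepG2 cells are exposed to chemical for 24 h. Reporter transcripts are then measured as fluorescence following RT-PCR and capillary separation, and gain- or loss-of-signal is fitted relative to DMSO.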

[7] = ATG_BRE_CIS: Attagene CIS-FACTORIAL HepG2 Assay for human Bone Morphogenetic Protein (BMP) Response Element (BRE) (AID 2282933); details: HepG2 BMP response element reporter, Attagene transcription factor profiling; actives raise or lower the signal
Method in brief: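 Endogenous transcription factor activity read in transiently transfected HepG2 cells after 24 h chemical exposure. Bidirectional curve fitting against DMSO; readout is reporter transcript level by RT-PCR with capillary electrophoresis of labelled products.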

[8] = molecular target: Retinoic acid receptor alpha (Homo sapiens) (UniProt P10276); assay: ATG_DR5_RAR_CIS: Attagene CIS-FACTORIAL HepG2 Assay for human Retinoic Acid Receptor Alpha (RARE), DR5 submotif (AID 2282934); details: HepG2 Attagene cis-factorial RARE DR5 reporter, mRNA; actives raise or lower the signal
Sequence of Retinoic acid receptor alpha (Homo sapiens) (P10276 whole entry, looked up): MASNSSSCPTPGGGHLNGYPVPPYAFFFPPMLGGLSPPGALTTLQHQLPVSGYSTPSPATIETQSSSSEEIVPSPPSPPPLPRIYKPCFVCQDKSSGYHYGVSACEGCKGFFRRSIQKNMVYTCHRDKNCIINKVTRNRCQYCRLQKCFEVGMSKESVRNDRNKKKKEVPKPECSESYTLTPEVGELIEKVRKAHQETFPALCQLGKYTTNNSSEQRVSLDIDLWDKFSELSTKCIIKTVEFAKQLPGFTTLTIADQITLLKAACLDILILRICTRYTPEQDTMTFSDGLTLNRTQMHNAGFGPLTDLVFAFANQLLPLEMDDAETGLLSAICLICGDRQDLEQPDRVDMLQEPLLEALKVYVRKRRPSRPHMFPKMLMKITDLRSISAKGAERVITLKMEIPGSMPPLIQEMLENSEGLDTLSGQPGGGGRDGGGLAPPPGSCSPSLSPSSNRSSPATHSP
Method in brief: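 Transient MRTU transfection of HepG2; 24 h compound treatment; TriZol RNA, oligo(dT) RT, PCR, FAM labelling, capillary electrophoresis. Bidirectional fit vs DMSO. Endogenous TF activity at DR5 RARE.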

[9] = molecular target: Transcription factor E2F1 (Homo sapiens) (UniProt Q01094); assay: ATG_E2F_CIS: Attagene CIS-FACTORIAL HepG2 Assay for human E2F Transcription Factor 1 (AID 2282935); details: HepG2 Attagene cis-reporter, E2F reporter RNA transcripts; actives raise or lower the signal
Sequence of Transcription factor E2F1 (Homo sapiens) (Q01094 whole entry, looked up): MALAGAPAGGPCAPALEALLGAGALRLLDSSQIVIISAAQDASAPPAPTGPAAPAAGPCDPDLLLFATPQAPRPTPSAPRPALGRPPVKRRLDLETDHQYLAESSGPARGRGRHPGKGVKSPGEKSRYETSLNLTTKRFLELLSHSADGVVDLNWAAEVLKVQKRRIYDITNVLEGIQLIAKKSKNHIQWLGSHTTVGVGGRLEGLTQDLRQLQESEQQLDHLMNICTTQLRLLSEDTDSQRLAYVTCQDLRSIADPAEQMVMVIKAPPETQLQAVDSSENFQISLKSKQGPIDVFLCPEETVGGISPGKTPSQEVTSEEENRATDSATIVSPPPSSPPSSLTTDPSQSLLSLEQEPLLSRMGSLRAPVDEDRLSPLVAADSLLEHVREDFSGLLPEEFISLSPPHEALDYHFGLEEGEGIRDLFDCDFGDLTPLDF
Method in brief: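 Fluorescent RT-PCR products, digested with HpaI for 2 h at 37 C, are separated by capillary electrophoresis. Source RNA comes from transfected HepG2 cultures treated for 24 h.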

[10] = ATG_E_Box_CIS: Attagene CIS-FACTORIAL HepG2 Assay for human Enhancer Box (E-box) (AID 2282936); details: HepG2 E-box cis-reporter transcription, actives raise or lower the signal
Method in brief: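 Fluorescent reporter fragments separated by capillary electrophoresis gave the signal; mRNA came from HepG2 cells transfected with cis-element reporters and treated 24 h. Curves fitted bidirectionally relative to DMSO controls.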

[11] = ATG_M_61_CIS: Attagene CIS-FACTORIAL HepG2 Assay for M61 Transcription Factor (Internal Marker) (AID 2282937); details: HepG2 Attagene CIS-FACTORIAL M61 internal marker reporter; actives raise or lower the signal
Method in brief: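 Fluorescence from labelled cDNA fragments, separated by capillary electrophoresis, quantifies reporter induction. HepG2 cells bearing transiently transfected cis-promoter MRTUs were incubated with test chemical for 24 h; DMSO defined baseline for gain/loss fitting.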

[12] = ATG_EGR_CIS: Attagene CIS-FACTORIAL HepG2 Assay for human Early Growth Response 1 (EGR1) (AID 2282938); details: HepG2 Attagene CIS-FACTORIAL EGR reporter mRNA; actives raise or lower the signal
Method in brief: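 Cell-based multiplex transcription assay: HepG2 carrying transfected cis-element reporter units, 24 h chemical treatment. Fluorescence from capillary electrophoresis of RT-PCR products gives mRNA levels; fitting is bidirectional relative to DMSO.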

[13] = ATG_M_19_CIS: Attagene CIS-FACTORIAL HepG2 Assay for M19 Transcription Factor (Internal Marker) (AID 2282939); details: HepG2 Attagene CIS-FACTORIAL M19 internal marker reporter; actives raise or lower the signal
Method in brief: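 Internal marker readout, fitted in both directions against DMSO, from HepG2 cells carrying transfected cis-element reporter constructs; RT-PCR and capillary electrophoresis of reporter mRNA after 24 h exposure.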

[14] = ATG_ERE_CIS: Attagene CIS-FACTORIAL HepG2 Assay for Estrogen Response Element (ERE) (AID 2282940); details: HepG2 ERE cis-reporter, Attagene RNA transcript; actives raise or lower the signal
Method in brief: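 After 24 h compound treatment, RNA from transfected HepG2 cells was reverse-transcribed, reporter cDNA PCR-amplified, FAM-labelled, HpaI-cut and resolved by capillary electrophoresis. ERE-driven cis reporter transcripts reflect endogenous factors; gain or loss scored against DMSO.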

[15] = ATG_Ets_CIS: Attagene CIS-FACTORIAL HepG2 Assay for human Erythroblast Transformation Specific (ETS) (AID 2282941); details: HepG2 ETS cis-reporter transcription, actives raise or lower the signal
Method in brief: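 Bidirectional fit versus DMSO of reporter mRNA signal, detected by RT-PCR and capillary electrophoresis in HepG2 cells transiently transfected with cis-element reporters and dosed 24 h.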

[16] = molecular target: Hepatocyte nuclear factor 3-beta (Homo sapiens) (UniProt Q9Y261); assay: ATG_FoxA2_CIS: Attagene CIS-FACTORIAL HepG2 Assay for human Forkhead box A2 (FOXA2) (AID 2282942); details: HepG2 cis-reporter transcription factor activity, 24 h; actives raise or lower the signal
Sequence of Hepatocyte nuclear factor 3-beta (Homo sapiens) (Q9Y261 whole entry, looked up): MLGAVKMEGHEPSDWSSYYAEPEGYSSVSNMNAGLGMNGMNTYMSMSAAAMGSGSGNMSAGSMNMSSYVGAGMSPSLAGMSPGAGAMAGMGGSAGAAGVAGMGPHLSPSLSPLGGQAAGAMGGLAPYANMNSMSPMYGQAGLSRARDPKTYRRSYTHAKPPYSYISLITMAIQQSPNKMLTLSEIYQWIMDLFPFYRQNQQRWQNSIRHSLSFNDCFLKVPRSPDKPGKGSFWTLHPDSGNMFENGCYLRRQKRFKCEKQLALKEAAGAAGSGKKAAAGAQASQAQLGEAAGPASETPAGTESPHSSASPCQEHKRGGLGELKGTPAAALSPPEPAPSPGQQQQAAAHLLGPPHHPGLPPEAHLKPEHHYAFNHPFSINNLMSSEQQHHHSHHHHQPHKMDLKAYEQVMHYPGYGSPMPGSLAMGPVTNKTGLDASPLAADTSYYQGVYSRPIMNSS
Method in brief: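 In transiently transfected human HepG2 cells, promoter-driven reporter mRNA levels after 24 h chemical exposure are determined via RT-PCR with capillary electrophoresis. DMSO serves as baseline for bidirectional fitting.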

[17] = ATG_FoxO_CIS: Attagene CIS-FACTORIAL HepG2 Assay for human Forkhead box O (FoxO) (AID 2282943); details: HepG2 Attagene cis-reporter, FoxO element, mRNA; actives raise or lower the signal
Method in brief: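 HepG2, transient MRTU transfection (cis element, endogenous TFs). Dose 24 h. TriZol RNA → oligo(dT) RT → PCR → 6-FAM primer extension → HpaI cut → CE. Gain/loss vs DMSO.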

[18] = ATG_GATA_CIS: Attagene CIS-FACTORIAL HepG2 Assay for human GATA Binding Protein (AID 2282944); details: HepG2 GATA cis-element reporter, Attagene multiplex mRNA; actives raise or lower the signal
Method in brief: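 Reporter transcripts from a GATA cis-regulated unit, among multiplexed reporters in transfected HepG2 cells, were measured by RT-PCR with capillary electrophoresis after 24 h dosing. Induction or loss scored relative to DMSO.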

[19] = ATG_GLI_CIS: Attagene CIS-FACTORIAL HepG2 Assay for human Zinc Finger Protein GLI1 (AID 2282945); details: HepG2, Attagene cis-factorial reporter mRNA, GLI element; actives raise or lower the signal
Method in brief: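 Bidirectional curve fits relative to DMSO, using reporter mRNA levels from RT-PCR plus capillary electrophoresis. Cells were HepG2 transiently carrying cis-regulated reporter constructs, harvested 24 h after dosing.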

[20] = ATG_CRE_CIS: Attagene CIS-FACTORIAL HepG2 Assay for human cAMP Responsive Element (CRE) binding protein 3 (AID 2282926); details: HepG2 CRE cis-reporter, Attagene multiplexed mRNA; actives raise or lower the signal
Method in brief: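 Cells carrying cis-regulated reporter constructs respond through their own endogenous factors. After 24 h treatment, RNA is reverse-transcribed, amplified, labelled and sized by capillary electrophoresis; up- and down-regulation are both scored against vehicle.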

With `CCCCC1(COC(=O)CCC(=O)O)C(=O)N(c2ccccc2)N(c2ccccc2)C1=O` the outcome [1] was “inactive”, the outcome [2] was “inactive” and the outcome [3] was “inactive”. The outcome [4] was “inactive”, the outcome [5] was “inactive” and the outcome [6] was “inactive”. For the same compound, the outcome [7] was “inactive”, the outcome [8] was “inactive” and the outcome [9] was “inactive”. The outcome [10] was “inactive”, the outcome [11] was “inactive” and the outcome [12] was “inactive”. The outcome [13] was “inactive”, the outcome [14] was “inactive” and the outcome [15] was “inactive”. For the same compound, the outcome [16] was “inactive”, the outcome [17] was “inactive” and the outcome [18] was “inactive”. The outcome [19] was “inactive”.
In the case of `CCCCC1CCC(O)CC1` (stereo not drawn), the outcome [20] is reported as “inactive”, the outcome [1] is reported as “inactive” and the outcome [2] is reported as “inactive”. For the same compound, the outcome [4] was “inactive”, the outcome [5] was “inactive” and the outcome [6] was “inactive”. The outcome [7] was “inactive”, the outcome [8] was “inactive” and the outcome [10] was “inactive”. For the same compound, the outcome [11] was “inactive”, the outcome [12] was “inactive” and the outcome [13] was “inactive”. The outcome [15] was “inactive”, the outcome [16] was “inactive” and the outcome [17] was “inactive”. For the same compound, the outcome [18] was “inactive” and the outcome [19] was “inactive”.
In the case of `CC(CN=Cc1ccccc1O)N=Cc1ccccc1O` (stereo not drawn), the outcome [20] is reported as “inactive”, the outcome [1] is reported as “inactive” and the AC50 [2] is reported as 100 µM (active). The AC50 [5] was 100 µM (active), the outcome [6] was “inactive” and the outcome [7] was “inactive”. For the same compound, the outcome [8] was “inactive”, the outcome [9] was “inactive” and the outcome [10] was “inactive”. For the same compound, the outcome [11] was “inactive”, the outcome [12] was “inactive” and the outcome [13] was “inactive”. The outcome [15] was “inactive”, the outcome [16] was “inactive” and the outcome [17] was “inactive”. For the same compound, the outcome [18] was “inactive” and the outcome [19] was “inactive”.
With `CC(=O)c1ccccn1` the outcome [20] was “inactive”, the outcome [1] was “inactive” and the outcome [2] was “inactive”. For the same compound, the outcome [4] was “inactive”, the outcome [5] was “inactive” and the outcome [6] was “inactive”. For the same compound, the outcome [7] was “inactive”, the outcome [8] was “inactive” and the outcome [9] was “inactive”. For the same compound, the outcome [10] was “inactive”, the outcome [11] was “inactive” and the outcome [12] was “inactive”. For the same compound, the outcome [13] was “inactive”, the outcome [15] was “inactive” and the outcome [16] was “inactive”. The outcome [17] was “inactive”, the outcome [18] was “inactive” and the outcome [19] was “inactive”.
With `CN(C)C(=O)Nc1ccc(Oc2ccc(Cl)cc2)cc1` the outcome [20] was “inactive”, the outcome [1] was “inactive” and the AC50 [2] was 71.9 µM (active). For the same compound, the outcome [4] was “inactive”, the AC50 [5] was 100 µM (active) and the outcome [6] was “inactive”. The AC50 [7] was 113 µM (active), the outcome [8] was “inactive” and the outcome [9] was “inactive”. The outcome [10] was “inactive”, the outcome [11] was “inactive” and the outcome [12] was “inactive”. The outcome [13] was “inactive”, the outcome [15] was “inactive” and the outcome [16] was “inactive”. The outcome [17] was “inactive”, the outcome [18] was “inactive” and the outcome [19] was “inactive”.
In the case of `C/C=C(\C)C(=O)OCCc1ccccc1`, the outcome [20] is reported as “inactive”, the outcome [1] is reported as “inactive” and the outcome [2] is reported as “inactive”. For the same compound, the outcome [4] was “inactive”, the outcome [5] was “inactive” and the outcome [6] was “inactive”. For the same compound, the outcome [7] was “inactive”, the outcome [9] was “inactive” and the outcome [10] was “inactive”. The outcome [11] was “inactive”, the outcome [12] was “inactive” and the outcome [13] was “inactive”. For the same compound, the outcome [15] was “inactive”, the outcome [16] was “inactive” and the outcome [17] was “inactive”. For the same compound, the outcome [18] was “inactive” and the outcome [19] was “inactive”.
In the case of `CCCC(=O)OC(C)(C)Cc1ccccc1`, the outcome [20] is reported as “inactive”, the outcome [1] is reported as “inactive” and the outcome [2] is reported as “inactive”. The AC50 [4] was 72.8 µM (active), the outcome [5] was “inactive” and the outcome [6] was “inactive”. The outcome [7] was “inactive”, the outcome [8] was “inactive” and the outcome [9] was “inactive”. For the same compound, the outcome [11] was “inactive”, the outcome [12] was “inactive” and the outcome [13] was “inactive”. For the same compound, the outcome [15] was “inactive”, the outcome [16] was “inactive” and the outcome [17] was “inactive”. For the same compound, the outcome [18] was “inactive” and the outcome [19] was “inactive”.
